This note sets out measurements from ChEMBL document CHEMBL3433997, “St. Jude Leishmania screening dataset” (2016).

Common to all, as to assay type: functional
Assay [1] addresses Solute carrier family 2, facilitated glucose transporter member 1 (Homo sapiens) (UniProt P11166). Briefly: ST_JUDE_LEISH: Cytotoxicity at 2uM final concentration against transgenic Leishmania Mexicana promastigotes LmGLUT1 that are glucose transport deficient and complemented with the human glucose transporter GLUT1. Activity is measured by DNA content using SYBR green in vitro.

For assay [2], the target named is Hexose transporter 1 (Plasmodium falciparum) (UniProt O97467). Nature of the assay: ST_JUDE_LEISH: Cytotoxicity at 2uM final concentration against transgenic Leishmania Mexicana promastigotes LmPfHT that are glucose transport deficient and complemented with the Plasmodium falciparum hexose transporter. Activity is measured by DNA content using SYBR green in vitro.

The target of assay [3] is Glucose transporter (Leishmania mexicana) (UniProt O61059). Briefly: ST_JUDE_LEISH: Cytotoxicity at 2uM final concentration against transgenic Leishmania Mexicana promastigotes LmGT2 that are glucose transport deficient and complemented with the L. Mexicana glucose transporter 2. Activity is measured by DNA content using SYBR green in vitro.

Chain of Solute carrier family 2, facilitated glucose transporter member 1 (Homo sapiens) (P11166 whole entry): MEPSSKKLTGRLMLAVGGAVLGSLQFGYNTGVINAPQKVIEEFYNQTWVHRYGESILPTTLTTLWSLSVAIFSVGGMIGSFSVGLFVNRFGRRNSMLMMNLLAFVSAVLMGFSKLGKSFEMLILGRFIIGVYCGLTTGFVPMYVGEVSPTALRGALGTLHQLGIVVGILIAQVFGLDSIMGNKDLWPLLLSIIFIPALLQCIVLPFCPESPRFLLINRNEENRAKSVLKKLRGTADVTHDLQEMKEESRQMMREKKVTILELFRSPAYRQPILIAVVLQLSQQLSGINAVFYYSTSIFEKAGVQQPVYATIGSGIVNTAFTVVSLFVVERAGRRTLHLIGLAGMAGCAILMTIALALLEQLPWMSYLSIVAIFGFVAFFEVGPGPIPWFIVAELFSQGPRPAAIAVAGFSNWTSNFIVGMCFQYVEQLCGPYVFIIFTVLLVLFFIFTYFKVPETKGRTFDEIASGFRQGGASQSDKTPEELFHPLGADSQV

As a reminder, the inhibition is the change of the read-out against control, counted positive when it falls. On to `COc1cc(Cc2cnc(N)nc2N)cc(OCCCC#N)c1OC`, for which the values for the inhibition in assay [1], in assay [2] and in assay [3] were 0.61%, -1.21% and -1.3%, respectively.
On the same counts, the results for `CC(C)(C)c1cc(C(=O)Nc2cccnc2)cc(C(=O)Nc2cccnc2)c1` are 2.58%, 1.97% and 2.38%.
Consider `O=C(/C=C/c1ccc(Cl)c(Cl)c1)NC1CCN(CCNC(=O)c2cccc(Cl)c2)CC1`, for which the inhibition in assay [1] was found to be 4.41%; in assay [2], 3.11%; in assay [3], 2.53%.
On the same counts, the results for `O=C(Nc1cccc(OC2CCN(Cc3ccccc3)CC2)c1)c1ccc(Cl)c(Cl)c1` are 3.35%, 1.85% and 3.44%.
Consider `O=C(Nc1ccc2c(c1)CCC2)N[C@H]1CCN(Cc2ccc(OCCCN3CCCCC3)cc2)C1`, for which the inhibition is 1.25% in assay [1], 2.37% in assay [2] and 2.47% in assay [3].
For `CN1CCCC1CCNc1ncc2c(-c3ccc(NC(=O)Nc4cc(C(F)(F)F)ccc4F)cc3)nn(C)c2n1` (stereo not drawn), in that order: 3.33%, 1.92% and 3.95%.
On the same counts, the results for `CN(C)c1ccc(CN2CCCC(CNC(=O)c3ccc(-c4cccc(C(F)(F)F)c4)s3)C2)cc1` (stereo not drawn) are 1.33%, 1.64% and -0.14%.
On the same counts, the results for `Cc1cc(=O)c(-c2ccc(Oc3ccc(C(F)(F)F)cc3)cc2)c(C)n1O` are -1.23%, -2.25% and -1.9%.
For the molecule `Cc1cc(Nc2cccc(Cl)c2)nc2ccc(NC(=O)c3ccc(=O)[nH]c3)cc12`, the inhibition was found to be 2.59% in assay [1], 3.49% in assay [2] and 3.64% in assay [3].
In the case of `c1cc(-c2ccc(CN3CCCC3)cc2)cc(-c2nc3ccccc3[nH]2)c1`, the inhibition in assay [1] was found to be 0.44%; in assay [2], 1.4%; in assay [3], 0.98%.
For `COc1ccc(CN(C)CCCOc2ccc(NC(=O)c3cccc4c(=O)c5cccc(F)c5[nH]c34)cc2)cc1OC`, in that order: 4.27%, 3.24% and 3.1%.
For `CC(C)(C)c1cc(Cn2ccnc2)cc(C(C)(C)C)c1O`, in that order: 6.9%, 9.32% and 4.9%.
Take `CCCCCCCN1CC[C@@H](CCCc2ccnc3ccc(OC)cc23)[C@@H](CNC)C1`: the inhibition in assay [1] was 0.83%; in assay [2], -1.11%; in assay [3], -0.87%.
For `NC1CCN(Cc2ccc(-c3ccc(-c4nc5cc(F)ccc5[nH]4)s3)cc2)C1` (stereo not drawn), in that order: 0.37%, 4.62% and 5.81%.
On the same counts, the results for `Cc1ncccc1C(=O)Nc1cccc(-c2cccc(-c3nc4cccc(C)c4[nH]3)c2)c1` are 0.36%, 1.44% and 1.05%.
For `CCN(CC)C(=O)c1cccc(C=Cc2ccc(-c3c(C)[nH]c(C)c(Cl)c3=O)cc2)c1`, in that order: 2.65%, 2.83% and 1.56%.
Take `CCN1CCN(c2cc(C)c3cc(NC(=O)c4cccc([N+](=O)[O-])c4)ccc3n2)CC1`: the inhibition is -0.98% in assay [1], 0.44% in assay [2] and -1.42% in assay [3].
On the same counts, the results for `Cc1ccc(C)c(NC(=O)Nc2ccc(Nc3nc(C)cc(N4CCOCC4)n3)cc2)c1` are 1.4%, 0.2% and -5.61%.
As for `NCc1ccc(-c2ccccc2CNC2CCN(Cc3ccccc3)CC2)cc1`, the values for the inhibition in assay [1], in assay [2] and in assay [3] were 2.4%, 2.46% and 1.44%, respectively.
For `Cc1c2ccncc2c(C)c2c1[nH]c1cc(Cc3ccccc3)c(O)cc12`, in that order: 3.52%, 4.1% and -3.09%.
For `Cc1cc(N/N=C/c2ccccc2[N+](=O)[O-])c2ccc(F)cc2n1`, in that order: 2.1%, 4.11% and 1.62%.
On the same counts, the results for `COc1ccc(-c2nc(NC(=O)Cc3ccc4c(c3)OCCO4)sc2C)cc1` are 3.71%, 4.52% and 5.29%.
For the molecule `CC(C)c1ccc(N(CC(=O)N/N=C/c2ccc(C(F)(F)F)cc2)S(=O)(=O)c2ccc(C(F)(F)F)cc2)cc1`, the inhibition in assay [1] was 4.88%; in assay [2], 2.56%; in assay [3] it was 3.25%.
On to `O=C(Nc1ccc(F)cc1)NC1CCN(CCCCCNC(=O)C2CC2c2ccc(Cl)c(Cl)c2)CC1` (stereo not drawn), for which the inhibition is 1.84% in assay [1], 1.54% in assay [2] and 2.31% in assay [3].
Turning to `Cc1ccc(C(=O)Cn2nc(-c3ccc(C)c(S(=O)(=O)N4CCCCC4)c3)ccc2=O)cc1`, the inhibition in assay [1] was 8.67%; in assay [2], 12.3%; in assay [3] it was 6.75%.
`CCCCCCc1cc2cc(-c3nc(-c4ccc(OC)cc4)cs3)c(=O)oc2cc1O`: in assay [3], the inhibition was -8.01%.
With `Cc1nc2nc(N)nc(N)c2c(C)c1Cc1c(Cl)cccc1Cl`, the inhibition in assay [1] came out at 8.8%; in assay [2], 10.7%; in assay [3], 7.3%.
For the molecule `N=C(N)CCN(Cc1ccc(Cl)cc1)c1ccc(Cl)cc1`, the values for the inhibition in assay [1], in assay [2] and in assay [3] were 0.7%, 0.7% and 0.65%, respectively.
Turning to `CCCCCCc1ncc(-c2cc3cc(O)c(-c4ccccc4)cc3oc2=O)s1`, in assay [3], the inhibition was -5.92%.
